Reference: PubChem BioAssay AID1159580 (chemical genetic matrix, 2015)
The whole screen tested about 5,500 compounds, of which about 2,000 (36%) were called active. About 18% were inconclusive and are not listed. No stated cut-off is given here; in the data, active means normalized growth mostly below about 0.91 (no sharp cut-off); inconclusive means no clear call, values can overlap the other calls; inactive means mostly above about 0.92. The list shows a part of the results.

Test: chemical genetic growth profiling, strain panel (AID 1159580);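 further: tested at 20 µM; growth read once vehicle control cultures reached saturation at 30 °C; 1 = growth at the plate median or of vehicle wells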
Conditions: growth OD
[1] = S. cerevisiae deletion strains, locus YAL013W, strain DEP1, stronger effect = lower value
[2] = S. cerevisiae deletion strains, locus YBR229C, strain ROT2, stronger effect = lower value
[3] = S. cerevisiae deletion strains, locus YDL101C, strain DUN1, stronger effect = lower value
[4] = S. cerevisiae deletion strains, locus YDL134C, strain PPH21, stronger effect = lower value
[5] = S. cerevisiae deletion strains, locus YDR150W, strain NUM1, stronger effect = lower value
[6] = S. cerevisiae deletion strains, locus YEL061C, strain CIN8, stronger effect = lower value
[7] = S. cerevisiae deletion strains, locus YGR078C, strain PAC10, stronger effect = lower value
[8] = S. cerevisiae deletion strains, locus YHR030C, strain SLT2, stronger effect = lower value
[9] = S. cerevisiae deletion strains, locus YHR087W, strain rtc3, stronger effect = lower value
[10] = S. cerevisiae deletion strains, locus YJL187C, strain SWE1, stronger effect = lower value
[11] = S. cerevisiae deletion strains, locus YJR043C, strain POL32, stronger effect = lower value
[12] = S. cerevisiae deletion strains, locus YJR075W, strain HOC1, stronger effect = lower value
[13] = S. cerevisiae deletion strains, locus YLR039C, strain RIC1, stronger effect = lower value
[14] = S. cerevisiae deletion strains, locus YLR058C, strain SHM2 (second series), stronger effect = lower value
[15] = S. cerevisiae deletion strains, locus YLR085C, strain ARP6, stronger effect = lower value
[16] = S. cerevisiae deletion strains, locus YLR262C, strain YPT6, stronger effect = lower value
[17] = S. cerevisiae deletion strains, locus YML094W, strain GIM5, stronger effect = lower value
[18] = S. cerevisiae deletion strains, locus YMR219W, strain ESC1, stronger effect = lower value
[19] = S. cerevisiae deletion strains, locus YMR263W, strain SAP30, stronger effect = lower value
[20] = S. cerevisiae deletion strains, locus YNL153C, strain GIM3, stronger effect = lower value
[21] = S. cerevisiae deletion strains, locus YNL298W, strain CLA4 (second series), stronger effect = lower value
[22] = S. cerevisiae deletion strains, locus YNL322C, strain KRE1, stronger effect = lower value
[23] = S. cerevisiae deletion strains, locus YNR030W, strain Alg12, stronger effect = lower value
[24] = S. cerevisiae deletion strains, locus YOL006C, strain TOP1, stronger effect = lower value
[25] = S. cerevisiae deletion strains, locus YPL055C, strain LGE1, stronger effect = lower value
[26] = S. cerevisiae deletion strains, locus YPL241C, strain CIN2, stronger effect = lower value
[27] = S. cerevisiae deletion strains, locus YPR135W, strain CTF4, stronger effect = lower value

Measured: normalized growth

Cc1cc(C)cc(N2C(=O)CC(Sc3ccccc3C(=O)O)C2=O)c1 (stereo unspecified)
active: [4] 0.773 | [8] 0.668 | [10] 0.894 | [11] 0.789 | S. cerevisiae deletion strains, locus YKL190W, strain CNB1, stronger effect = lower value 0.771 | [13] 0.109 | [15] 0.619 | [16] 0.12 | [17] 0.849 | [20] 0.876 | [21] 0.711 | [23] 0.078 | [24] 0.27 | [26] 0.0797 | [27] 0.222
inactive: [1] 0.955 | [2] 0.987 | [3] 0.953 | [5] 0.945 | [6] 0.961 | [7] 1 | [9] 0.987 | [12] 1.01 | [14] 0.995 | [18] 0.996 | [19] 0.928 | [22] 1 | [25] 0.876

CN(C)C(=N)N=C(N)N
inactive: S. cerevisiae deletion strains, locus YAL021C, strain ccr4, stronger effect = lower value 1.01 | S. cerevisiae deletion strains, locus YAL026C, strain drs2, stronger effect = lower value 1.02 | S. cerevisiae deletion strains, locus YAL030W, strain snc1, stronger effect = lower value 0.997 | S. cerevisiae deletion strains, locus YBL061C, strain skt5, stronger effect = lower value 1.03 | S. cerevisiae deletion strains, locus YBR009C, strain hhf1, stronger effect = lower value 0.966 | S. cerevisiae deletion strains, locus YBR023C, strain chs3, stronger effect = lower value 1.02 | S. cerevisiae deletion strains, locus YBR171W, strain sec66, stronger effect = lower value 1.01 | S. cerevisiae deletion strains, locus YBR231C, strain swc5, stronger effect = lower value 0.997 | S. cerevisiae deletion strains, locus YBR279W, strain paf1, stronger effect = lower value 1.03 | S. cerevisiae deletion strains, locus YCL011C, strain gbp2, stronger effect = lower value 1.01 | S. cerevisiae deletion strains, locus YCL016C, strain dcc1, stronger effect = lower value 1.04 | S. cerevisiae deletion strains, locus YCL061C, strain MRC1, stronger effect = lower value 0.995 | S. cerevisiae deletion strains, locus YCL069W, strain vba3, stronger effect = lower value 1 | S. cerevisiae deletion strains, locus YCR088W, strain abp1, stronger effect = lower value 1.01 | S. cerevisiae deletion strains, locus YDL005C, strain med2, stronger effect = lower value 1.02 | S. cerevisiae deletion strains, locus YDL040C, strain nat1, stronger effect = lower value 1 | S. cerevisiae deletion strains, locus YDR001C, strain nth1, stronger effect = lower value 1 | S. cerevisiae deletion strains, locus YDR069C, strain doa4, stronger effect = lower value 0.984 | S. cerevisiae deletion strains, locus YDR137W, strain rgp1, stronger effect = lower value 1.05 | S. cerevisiae deletion strains, locus YDR159W, strain sac3, stronger effect = lower value 0.893 | S. cerevisiae deletion strains, locus YDR195W, strain ref2 1.02 | S. cerevisiae deletion strains, locus YDR297W, strain sur2, stronger effect = lower value 0.998 | S. cerevisiae deletion strains, locus YDR334W, strain swr1, stronger effect = lower value 0.998 | S. cerevisiae deletion strains, locus YDR335W, strain msn5, stronger effect = lower value 1.03 | S. cerevisiae deletion strains, locus YDR392W, strain spt3, stronger effect = lower value 0.858 | S. cerevisiae deletion strains, locus YEL003W, strain gim4, stronger effect = lower value 0.985 | S. cerevisiae deletion strains, locus YEL037C, strain rad23, stronger effect = lower value 1.01 | S. cerevisiae deletion strains, locus YEL061C, strain CIN8 (second series), stronger effect = lower value 1 | S. cerevisiae deletion strains, locus YER015W, strain faa2, stronger effect = lower value 1.01 | S. cerevisiae deletion strains, locus YER016W, strain bim1, stronger effect = lower value 1.02 | S. cerevisiae deletion strains, locus YER111C, strain swi4, stronger effect = lower value 1.03 | S. cerevisiae deletion strains, locus YER155C, strain BEM2 (second series), stronger effect = lower value 0.867 | S. cerevisiae deletion strains, locus YFR010W, strain ubp6, stronger effect = lower value 0.978 | S. cerevisiae deletion strains, locus YGL167C, strain pmr1, stronger effect = lower value 0.999 | S. cerevisiae deletion strains, locus YGL173C, strain kem1, stronger effect = lower value 0.993 | S. cerevisiae deletion strains, locus YGL227W, strain vid30, stronger effect = lower value 0.996 | S. cerevisiae deletion strains, locus YGL240W, strain doc1, stronger effect = lower value 0.996 | S. cerevisiae deletion strains, locus YGL253W, strain hxk2, stronger effect = lower value 1.04 | S. cerevisiae deletion strains, locus YHR013C, strain ard1, stronger effect = lower value 1.01 | S. cerevisiae deletion strains, locus YHR027C, strain rpn1, stronger effect = lower value 0.986 | [8] 1.02 | S. cerevisiae deletion strains, locus YHR079C, strain IRE1, stronger effect = lower value 0.977 | S. cerevisiae deletion strains, locus YHR142W, strain chs7, stronger effect = lower value 1.02 | S. cerevisiae deletion strains, locus YJL092W, strain hpr5, stronger effect = lower value 0.997 | S. cerevisiae deletion strains, locus YJL095W, strain BCK1 (second series), stronger effect = lower value 1.01 | S. cerevisiae deletion strains, locus YJL095W, strain BCK1, stronger effect = lower value 0.987 | S. cerevisiae deletion strains, locus YJL115W, strain asf1, stronger effect = lower value 1.01 | S. cerevisiae deletion strains, locus YJL129C, strain trk1, stronger effect = lower value 1 | S. cerevisiae deletion strains, locus YJL154C, strain vps35, stronger effect = lower value 1 | S. cerevisiae deletion strains, locus YJL164C, strain tpk1, stronger effect = lower value 0.969 | S. cerevisiae deletion strains, locus YJL166W, strain qcr8, stronger effect = lower value 0.982 | S. cerevisiae deletion strains, locus YJR066W, strain TOR1, stronger effect = lower value 0.952 | S. cerevisiae deletion strains, locus YKL160W, strain elf1, stronger effect = lower value 1.04 | S. cerevisiae deletion strains, locus YKR026C, strain gcn3, stronger effect = lower value 1 | S. cerevisiae deletion strains, locus YKR091W, strain srl3, stronger effect = lower value 0.998 | S. cerevisiae deletion strains, locus YLL001W, strain dnm1, stronger effect = lower value 0.98 | S. cerevisiae deletion strains, locus YLL026W, stronger effect = lower value 1 | S. cerevisiae deletion strains, locus YLL041C, strain sdh2, stronger effect = lower value 0.998 | S. cerevisiae deletion strains, locus YLR027C, strain aat2, stronger effect = lower value 0.991 | S. cerevisiae deletion strains, locus YLR113W, strain HOG1, stronger effect = lower value 0.954 | S. cerevisiae deletion strains, locus YLR221C, strain rsa3, stronger effect = lower value 0.963 | S. cerevisiae deletion strains, locus YLR258W, strain gsy2, stronger effect = lower value 1.03 | S. cerevisiae deletion strains, locus YLR262C, strain YPT6 (second series), stronger effect = lower value 0.987 | S. cerevisiae deletion strains, locus YLR320W, strain mms22, stronger effect = lower value 0.93 | S. cerevisiae deletion strains, locus YLR342W, strain FKS1, stronger effect = lower value 0.996 | S. cerevisiae deletion strains, locus YLR357W, strain rsc2, stronger effect = lower value 1 | S. cerevisiae deletion strains, locus YLR370C, strain arc18, stronger effect = lower value 1.01 | S. cerevisiae deletion strains, locus YLR384C, strain iki3, stronger effect = lower value 0.99 | S. cerevisiae deletion strains, locus YML120C, strain ndi1, stronger effect = lower value 0.992 | S. cerevisiae deletion strains, locus YMR058W, strain fet3, stronger effect = lower value 1 | S. cerevisiae deletion strains, locus YMR125W, strain sto1, stronger effect = lower value 1.01 | S. cerevisiae deletion strains, locus YMR129W, stronger effect = lower value 0.992 | S. cerevisiae deletion strains, locus YMR205C, strain PFK2, stronger effect = lower value 0.985 | S. cerevisiae deletion strains, locus YMR231W, strain pep5, stronger effect = lower value 1 | S. cerevisiae deletion strains, locus YNL071W, strain lat1, stronger effect = lower value 0.995 | S. cerevisiae deletion strains, locus YNL183C, strain NPR1, stronger effect = lower value 0.923 | S. cerevisiae deletion strains, locus YNL209W, strain ssb2, stronger effect = lower value 1.02 | S. cerevisiae deletion strains, locus YNL248C, strain rpa49, stronger effect = lower value 1.02 | S. cerevisiae deletion strains, locus YNL322C, strain KRE1 (second series), stronger effect = lower value 1.02 | S. cerevisiae deletion strains, locus YNR049C, strain mso1, stronger effect = lower value 0.992 | S. cerevisiae deletion strains, locus YOR001W, strain rrp6, stronger effect = lower value 0.948 | S. cerevisiae deletion strains, locus YOR070C, strain gyp1, stronger effect = lower value 1.01 | S. cerevisiae deletion strains, locus YOR080W, strain dia2, stronger effect = lower value 1 | S. cerevisiae deletion strains, locus YOR083W, strain WHI5, stronger effect = lower value 0.975 | S. cerevisiae deletion strains, locus YOR106W, strain vam3, stronger effect = lower value 1.02 | S. cerevisiae deletion strains, locus YOR231W, strain MKK1, stronger effect = lower value 0.99 | S. cerevisiae deletion strains, locus YOR265W, strain rbl2, stronger effect = lower value 1.01 | S. cerevisiae deletion strains, locus YOR270C, strain vph1, stronger effect = lower value 0.929 | S. cerevisiae deletion strains, locus YOR290C, strain snf2, stronger effect = lower value 1.05 | S. cerevisiae deletion strains, locus YPL051W, strain arl3, stronger effect = lower value 1.05 | S. cerevisiae deletion strains, locus YPL078C, strain atp4, stronger effect = lower value 1.05 | S. cerevisiae deletion strains, locus YPL106C, strain sse1, stronger effect = lower value 1.09 | S. cerevisiae deletion strains, locus YPL240C, strain hsp82, stronger effect = lower value 1 | S. cerevisiae deletion strains, locus YPL256C, strain CLN2, stronger effect = lower value 0.961

NC(=S)c1ccc(Oc2ccc(Cl)cc2)nc1
active: [1] 0.064 | [2] 0.0587 | [3] 0.0679 | [5] 0.0611 | [6] 0.0551 | [7] 0.0731 | [8] 0.0713 | [9] 0.0597 | [10] 0.0568 | [11] 0.0583 | [12] 0.0782 | [13] 0.0764 | [14] 0.0563 | [15] 0.0896 | [16] 0.0758 | [17] 0.0624 | [18] 0.0569 | [19] 0.0585 | S. cerevisiae deletion strains, locus YMR307W, strain GAS1, stronger effect = lower value 0.112 | [20] 0.0622 | [21] 0.0667 | [22] 0.0647 | [23] 0.0581 | [25] 0.0942 | [26] 0.0912 | [27] 0.194 | S. cerevisiae strains, strain wild type, stronger effect = lower value 0.0499

N#Cc1ccc(Oc2ccc(Cl)cc2)nc1
inactive: [1] 1.04 | [2] 0.975 | [3] 0.944 | [4] 0.985 | [5] 1.01 | [6] 0.977 | [7] 1 | S. cerevisiae deletion strains, locus YGR229C, strain SMI1, stronger effect = lower value 0.987 | [8] 0.86 | [9] 0.992 | [11] 0.984 | [12] 0.968 | [13] 1.09 | [14] 0.966 | [15] 1.05 | [16] 1.05 | [17] 1.03 | [18] 0.971 | [19] 1.02 | [20] 0.986 | [21] 0.977 | [22] 0.98 | [23] 1.02 | [24] 0.903 | [25] 1.14 | [26] 0.886 | [27] 1.2
